Tg IFNy HTS = blocks Toxoplasma gondii growth in the presence of IFN-gamma | Toxoplasma gondii growth in IFN-gamma-treated host cells; hits give low values | activity change, negative = inhibition, % (no concentration beside the values) | 69,000 tested, 3.8% active; in the data active = activity change below about -70%, passing the limit was not always enough;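 also: host cells are HeLa cells infected with Toxoplasma gondii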
Of the large screens only hits and unclear results are named; the others gave an inactive call. The full list was thinned out, with hits kept by preference.

c1ccc(C2CCCCN2Cc2ccc3c(c2)OCCO3)nc1 (stereo not drawn)	none
CCCCC(=O)Nc1cc2nc(CCCC)n(Cc3ccccc3Cl)c2nc1C	none
Cc1ccc(C(=O)Nc2ccc(-n3nc(C(F)(F)F)cc3-c3cccs3)cc2)cc1	none
CCCNC(=O)N1CC2(CCN(S(=O)(=O)c3ccccc3)CC2)c2c(n(C)c3cc(OC)ccc23)[C@H]1CO	none
Cc1oc(-c2ccc(NC(=O)c3ccc(Br)cc3)cc2)nc1Cn1cccn1	none
CC(C)CCN1Cc2[nH]nc(C(=O)N3CCCC3)c2C1	none
CN(Cc1nc2ccc(F)cc2[nH]1)C1CCN(C(=O)c2ccccc2)CC1	none
O=C(CNC(=O)c1ccc(Cl)cc1)NO	none
O=C(Nc1ccc(F)cc1)N1C[C@@H]2N[C@H](C1)C2c1ccc(/C=C/c2ccccc2)cc1 (stereo partly drawn)	none
Cc1ccc(OCCSc2nc3ccccc3n2CCC(=O)O)c(C(C)C)c1	none
Cc1cc(C)n(Cc2nc(-c3ccc(NC(=O)c4ccc5c(c4)OCO5)cc3)oc2C)n1	Tg IFNy HTS -98
Cc1cccc(-c2noc(C(C)NC(=O)c3cnc4sc(C)cn4c3=O)n2)c1 (stereo not drawn)	none
CCc1nc(Cn2cnc(-c3ccccc3)c2-c2ccc(C)cc2OC)no1	none
Cn1ncc2c3ccccc3n(CC(=O)N3CCN(c4ccccn4)CC3)c2c1=O	none
O=C(Nc1nnc(SCc2ccccc2)s1)C1COc2ccccc2C1 (stereo not drawn)	Tg IFNy HTS -83
Cc1cccc(NC(=O)c2ccc3ccc(N4CCN(CC5CC5)CC4)n3c2)c1C	none
COc1cccc(CN2CCCC(c3ccc4c(NCc5cccc(C)n5)n[nH]c4n3)C2)c1 (stereo not drawn)	Tg IFNy HTS -83
COc1cccc(Nc2nc(-c3nnc(-c4ccc(C)cc4)o3)nc3ccccc23)c1	none
O=C(c1cccc(F)c1)N1C[C@@H]2[C@H](c3ccccc31)[C@H](CO)N2Cc1cocn1	none
CN(C(=O)C(C)(C)Oc1cc(C(F)(F)F)n(C)n1)c1ccccc1	none
COc1ccc(S(=O)(=O)N(C)C[C@@H]2OCCCC[C@H](C)Oc3ccc(NC(=O)Cc4ccccc4)cc3C(=O)N([C@H](C)CO)C[C@@H]2C)cc1	Tg IFNy HTS -92
Cc1ccccc1-c1noc(CCC(=O)N(C)CC(C)N2CCOCC2)n1 (stereo not drawn)	none
N#C/C(=C/c1ccc(O)c(O)c1)C(=O)NCCCCc1ccccc1	none
S=c1[nH]cc(-c2ccc(Br)cc2)[nH]1	Tg IFNy HTS -97
C[C@@H]1CN([C@@H](C)CO)S(=O)(=O)c2ccc(C#CCC3CCCC3)cc2O[C@H]1CN(C)C(=O)c1cnccn1	none
O=C(COc1ccccc1)N1CCc2c([nH]c3ccccc23)C1c1ccc(F)cc1 (stereo not drawn)	none
Cc1nnsc1CN1CCC(=O)N(Cc2ccc(F)cc2)C(C(C)C)C1 (stereo not drawn)	none
CC1=C(C(=O)NCCN2CCC(Cc3ccccc3)CC2)C2(CCCCC2)OC1=O	Tg IFNy HTS -84
CC(C)N1CCC(c2nnc3ccc(C(=O)N4CCCC4)cn23)C1 (stereo not drawn)	none
c1coc(CN2CCC3O[C@H](COCC4CCOCC4)CCC32)c1 (stereo partly drawn)	none
CCCn1ncc(C(=O)N(C)Cc2nc3ccsc3c(=O)[nH]2)c1C	none
Fc1cc(F)cc(NC(=S)NCCCN2CCOCC2)c1	none
OC(CCN1CCCCC1)c1ccc(-c2ccccc2)cc1 (stereo not drawn)	none
CO[C@@H]1CC[C@@H]2[C@H]1OCCN2C(=O)N(C)C	none
CCOc1ccc(-c2cnc(-c3nccn3CC)[nH]2)cc1OCC	Tg IFNy HTS -81
CCc1ccc(Nc2nc(C(=O)NCc3ccc(OC)c(OC)c3)nc3ccccc23)cc1	Tg IFNy HTS -79.4
COc1cc(-c2ccc(=O)[nH]n2)ccc1OC(F)F	Tg IFNy HTS -87
CCC1CCCCN1C(=O)c1cc2cccnc2n(Cc2ccccc2)c1=O (stereo not drawn)	none
N#C/C(=C/c1ccc(O)c(O)c1)C(=O)NCc1ccccc1	none
Cc1cnc(C)c(-c2cc(O)c3c(c2)CN(Cc2c(C)n[nH]c2C)CCO3)n1	none
CN1CCCC1(Cc1ccccc1)C(=O)O (stereo not drawn)	none
COC(=O)C1=C(C)NC(C)=C(C(=O)O[C@H]2CCN(Cc3ccccc3)C2)[C@H]1c1cccc([N+](=O)[O-])c1	none
COc1ccc(NC(=O)Nc2ccc(-c3nc(-c4ccc(C)cc4)co3)cc2)cc1OC	none
C[C@@H]1CCCCO[C@H](CN(C)S(=O)(=O)c2ccccc2)[C@H](C)CN([C@@H](C)CO)C(=O)c2cc(NC(=O)Nc3ccc4c(c3)OCO4)ccc2O1	none
CC(=O)Nc1ccsc1C(=O)N1CCC(Cc2cccc(C(N)=O)c2)C1 (stereo not drawn)	none
FC(F)(F)CCc1ccnc(NCc2ccc3c(c2)OCO3)n1	none
O=C(CC1N=C2c3ccccc3N=C(SCc3cc(=O)n4cc(Cl)ccc4n3)N2C1=O)NCc1ccco1 (stereo not drawn)	none
CCn1nc2c(c1C(=O)NCc1nc3ccccc3n1CC)CCCC2	none
CC(C(=O)O)c1ccc(-c2ccccc2)c(F)c1 (stereo not drawn)	none
CCC(=O)c1cn(S(=O)(=O)c2ccc(C)cc2)c2ccccc12	Tg IFNy HTS -101
CC(C)(C)C1CCC(CC2C(=O)C(=O)c3ccccc3C2=O)CC1 (stereo not drawn)	Tg IFNy HTS -86.3
CC(Nc1ccc(-c2nccn2C)nn1)c1ccccc1 (stereo not drawn)	none
CCOC(=O)c1[nH]ncc1-c1ccc(Cl)cc1Cl	Tg IFNy HTS -95
CC(C)C(=O)NC1COC2(CCN(C(=O)Cc3ccccn3)CC2)C1 (stereo not drawn)	none
CCN1C(=O)CCc2cc(NC(=O)/C=C/c3ccccc3)ccc21	Tg IFNy HTS -82.6
CC(C)CN1C(=O)CO[C@H]2CN(C(=O)NCc3cccnc3)C[C@@H]21	none
Cc1cc(NC(=O)c2cccc3ccccc23)cc(C)c1OCC(=O)N1CCOCC1	none
COc1ccc(-c2cc(C(=O)NCCc3nc4cc(C)c(C)cc4[nH]3)nn2C)cc1	none
CCCc1cc(CNC(=O)c2cc3cccc(C)c3nc2C)on1	none
CNc1ccccc1C(=O)NCC1CCN(Cc2cnc(C)nc2)C1 (stereo not drawn)	none
CCc1cnc(N2[C@H](C#N)[C@@H](c3ccc(C#Cc4ccccc4F)cc3)[C@H]2CO)s1	Tg IFNy HTS -75
Cc1ccccc1C(=O)NCCc1sc(-c2ccc(F)cc2)nc1C	none
Cc1ccc(C2c3[nH]c4ccccc4c3CCN2C(=O)COc2ccccc2)cc1 (stereo not drawn)	Tg IFNy HTS -117
CC1(C)C2CC[C@]3(C)[C@H](C(=O)C=C4[C@@H]5C[C@@](C)(C(=O)O)CC[C@]5(C)CC[C@]43C)[C@@]2(C)CC[C@@H]1OC(=O)CCC(=O)O (stereo partly drawn)	none
CCC(=O)N1C[C@H](C)[C@H](OC)CN(C)C(=O)c2ccc(NC(=O)CC(F)(F)F)cc2OC[C@H]1C	none
O=C(Cn1c(=O)cnc2ccccc21)Nc1ccc(Cl)c(Cl)c1	none
CCOc1ncccc1-c1nc(C)cc(NC)n1	none
C[C@@H]1CN([C@H](C)CO)C(=O)CCCn2cc(nn2)CO[C@@H]1CN(C)S(=O)(=O)c1cccc(C#N)c1	none
CC1CCN(S(=O)(=O)c2ccc3c(ccc(=O)n3CC(=O)NC(C)C)c2)CC1	none
O=C(NC1Cc2ccccc2C1)[C@@H]1[C@@H](CO)[C@@H]2Cn3c(cccc3=O)[C@@H]2N1C(=O)c1cnccn1	none
Cn1cnc(S(=O)(=O)N[C@H]2CC[C@H](CC(=O)NCC3CCCCC3)O[C@@H]2CO)c1	none
O=C(Nc1cnn(-c2ncncc2N2CCCCC2)c1)C1CCCC1	none
CCc1cnc(N2[C@H](C#N)[C@H](c3ccc(C#Cc4ccccc4F)cc3)[C@H]2CO)s1	none
COc1ccc(O)c(-c2nc3c(C(C)(C)C)cc(C(C)(C)C)c(O)c3o2)c1	Tg IFNy HTS -119
CC(=O)Nc1sc2c(c1C#N)CCc1ccccc1-2	Tg IFNy HTS -89.7
O=C1c2ccccc2S(=O)(=O)N1Cc1csc(-c2ccc(Cl)cc2)n1	none
COc1ccc(C(=O)Nc2ccc(-c3nc(-c4cc(C)ccc4C)co3)cc2)cc1	none
CC(C)n1nc2c(cc1=O)CN(C(=O)c1ccc3c(c1)OCO3)CC2	Tg IFNy HTS -80
